Screening results as filed in PubChem.
The list is not random: actives were taken first. Their share in the collection is about 3.9%.
N-glyco inh: N-linked glycosylation inhibition; 360,000 tested, 0.23% active; D54 ERlucT glycosylation luciferase reporter, 24 h; percent of 100 nM tunicamycin response; reporter increase, % at 12.5 µM;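 active = mean luciferase reporter signal, scaled so untreated is 0 and the glycosylation-blocking control 100, at or above a set limit in every replicate; inconclusive = mean reaches the limit but not every replicate does; inactive = mean below the limit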;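 note: luciferase carries N-glycosylation sites so blocking glycosylation raises the light; 0% = median of neutral control wells and 100% = median of 100 nM tunicamycin wells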
NSD2 HMT inh: inhibitors of human histone methyltransferase NSD2; O96028; NSD2 peptide methylation, AlphaScreen, 120 min; inhibition, % at 12.5 µM; 310,000 tested, 0.54% active; AID 743445; in the data active = inhibition above about 50%
ALR H2O2 inh: blocks human ALR sulfhydryl oxidase activity; P55789; purified ALR, DTT oxidation, H2O2 HRP-luminol luminescence; inhibition, % (concentration not given with the values); 290,000 tested, 3.8% active; AID 485317;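 active = mean replicate inhibition above about 79%, with every replicate also reaching it, limit read from the data; inconclusive = only one of the two criteria met; inactive = mean below limit and not every replicate reaching it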
Mot1-301 SUMO: blocks SUMOylation pathway, rescuing yeast Mot1-301 growth; 320,000 tested, 1% active; growth rescue, % at 18.8 µM; S. cerevisiae Mot1-301 growth rescue, ATP luminescence, 38.5C; percent above DMSO median, 100 means doubled;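 active = every valid replicate shows activation above 250% relative to neutral control wells; inactive = the rest, any valid replicate at or below 250%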;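 note: OY570 slx delta 5 strain wells were the positive control but not used for scaling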
CDK5 inh: inhibitors of human CDK5/p35 kinase; Q00535+Q15078; Recombinant CDK5/p35, ADP-Glo luminescence, 60 min; inhibition, % at 10 µM; 330,000 tested, 0.01% active; AID 488839;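 active = highest replicate inhibition of at least 50% and at least 75% of replicates reaching 50%; inconclusive = only one of the two criteria met; inactive = both criteria failed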;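 note: plate controls were DMSO neutral control for no effect and GW8510 at 10 µM for full effect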
Casp6 inh: blocks human caspase-6 cleavage activity; P55212; purified caspase-6, Z-VEID-R110 cleavage fluorescence; inhibition, % at 12.5 µM; 350,000 tested, 0.53% active; AID 686996;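 active = mean inhibition across replicates at least about 35%, with every replicate also reaching that limit, limit read from the data; inconclusive = only one of the two criteria met; inactive = neither criterion met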;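 note: 0% = median of neutral control wells and 100% = no fluorescence left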
Active calls of the source: *.

For Cc1cc(C)c(C(=O)C(C)OC(=O)C2=COCCO2)cc1C (stereo unspecified) the results were N-glyco inh 1, NSD2 HMT inh -6, ALR H2O2 inh -1, Mot1-301 SUMO 39, CDK5 inh -2 and Casp6 inh 58*.
For CCOC(=O)CSc1nc2sc3c(c2c(=O)n1-c1ccc(C)cc1)CCN(C)C3 the results were N-glyco inh -2, NSD2 HMT inh 1, ALR H2O2 inh 99*, Mot1-301 SUMO 3, CDK5 inh 1 and Casp6 inh 2.
O=C1Nc2ccccc2C1=Nc1cccc(Cl)c1 was read as N-glyco inh 4, NSD2 HMT inh 9, ALR H2O2 inh -12, Mot1-301 SUMO 143, CDK5 inh -5 and Casp6 inh 9.
For O=C1c2cccc(O)c2C(=O)c2c(O)cccc21 the results were ALR H2O2 inh -10 and Mot1-301 SUMO -53.
Screening C[C@@H]1CN([C@H](C)CO)C(=O)Cc2cc(NC(=O)NC3CCCCC3)ccc2O[C@H]1CN(C)S(=O)(=O)c1ccc(F)cc1 returned Casp6 inh 2.
`O=C(NCC(c1cccnc1)N1CCN(c2ccccc2)CC1)C1CCCCC1` (stereo unspecified) gave N-glyco inh 0, NSD2 HMT inh 1, ALR H2O2 inh 88*, Mot1-301 SUMO 73 and CDK5 inh 1.
COC(=O)c1ccc(C(C2C(=O)CC(C)(C)CC2=O)C2C(=O)CC(C)(C)CC2=O)cc1 was read as N-glyco inh 0, NSD2 HMT inh -5, ALR H2O2 inh 6, Mot1-301 SUMO 22, CDK5 inh 4 and Casp6 inh 1.
For Cc1ccc(-c2ccc([C@@H]3[C@H](CO)N4C(=O)CN(C(=O)Nc5ccc(F)cc5)C[C@@H]34)cc2)cc1 the results were Casp6 inh 0.
For C[C@H]1CN([C@@H](C)CO)C(=O)c2cc(NS(=O)(=O)c3cn(C)cn3)ccc2O[C@@H]1CN(C)S(=O)(=O)c1cccs1 the results were Casp6 inh 2.
Screening COc1ccc(/C=N/NC(=O)c2ccccc2O)cc1CN1CCOCC1 returned N-glyco inh 2, NSD2 HMT inh 1, ALR H2O2 inh 3, Mot1-301 SUMO -12, CDK5 inh 2 and Casp6 inh 42*.
Screening COc1ccc(CNC(=O)CN2C(=O)NC3(CCCCCC3)C2=O)cc1 returned N-glyco inh 1, NSD2 HMT inh -1, ALR H2O2 inh -1, Mot1-301 SUMO -13, CDK5 inh 1 and Casp6 inh 0.
For C[C@@H]1CN([C@H](C)CO)C(=O)Cc2cc(NC(=O)Nc3cccc4ccccc34)ccc2O[C@H]1CN(C)S(=O)(=O)c1cn(C)cn1 the results were Casp6 inh 1.
Screening CCc1nc(SCC(=O)N2CCCC2)c2ccccc2n1 returned N-glyco inh -2, NSD2 HMT inh 1, ALR H2O2 inh 92*, Mot1-301 SUMO -15, CDK5 inh 1 and Casp6 inh 2.
For COC(=O)[C@H]1[C@H](CO)[C@H]2Cn3c(cccc3=O)[C@H]2N1CC1CCOCC1 the results were Casp6 inh 70*.
For C[C@H]1CN([C@@H](C)CO)C(=O)Cc2cc(NC(=O)C3CC3)ccc2O[C@@H]1CN(C)S(=O)(=O)c1ccccc1 the results were Casp6 inh 3.
`Cc1ccc(NC(=O)CSCC(=O)NC2(C)CCS(=O)(=O)C2)cc1` (stereo unspecified) gave N-glyco inh 2, NSD2 HMT inh 0, ALR H2O2 inh 99*, Mot1-301 SUMO 13, CDK5 inh 0 and Casp6 inh -32.
For CCOC(=O)c1[nH]c2ccccc2c1NC(=O)CC the results were N-glyco inh 2, Mot1-301 SUMO 6, CDK5 inh -1 and Casp6 inh 1.
`O=C(NC(=S)Nc1ccccc1[N+](=O)[O-])c1ccco1` gave N-glyco inh 1, NSD2 HMT inh 2, ALR H2O2 inh 95*, Mot1-301 SUMO -9, CDK5 inh -1 and Casp6 inh 3.
`CC(=O)[C@@H]1[C@@H]2C(=O)N(Cc3ccccc3)C(=O)[C@@H]2C2c3ccccc3C=CN21` (stereo partly specified) gave N-glyco inh 1, ALR H2O2 inh 1, Mot1-301 SUMO -12, CDK5 inh 1 and Casp6 inh 61*.
`C[C@H](CO)N1C[C@H](C)[C@@H](CN(C)C(=O)Nc2ccc3c(c2)OCO3)Oc2c(NC(=O)CCCCCC(=O)Nc3ccccc3N)cccc2C1=O` gave Casp6 inh 0.
For CN(C)CC(=O)Nc1ccc2c(c1)[C@@H]1C[C@@H](CC(=O)NCc3cc(F)ccc3F)O[C@@H](CO)[C@@H]1O2 the results were Casp6 inh -2.
